Where “and” joins values, the source holds several entries; their conditions need not be identical. Equal entries are not always repeated. The whole screen tested about 5,500 compounds, of which about 2,000 (36%) were called active. About 18% were inconclusive and are not listed. Cut-off read from the data, not from the text of the source: active = normalized growth mostly below about 0.91 (no sharp cut-off); inconclusive = no clear call, values can overlap the other calls; inactive = mostly above about 0.92. The list shows a part of the results.
Assay: chemical genetic growth profiling, strain panel (AID 1159580);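 note: tested at 20 µM; growth read once vehicle control cultures reached saturation at 30 °C; 1 = growth at the plate median or of vehicle wells; lower values mean less growth of the strain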
Settings: growth OD

Measured: normalized growth

Clc1ccc2c(c1)C(N1CCNCC1)=Nc1ccccc1O2
active: S. cerevisiae deletion strains, locus YMR231W, strain pep5, hits give low values 0.487 | S. cerevisiae deletion strains, locus YOR083W, strain WHI5 (second series), hits give low values 1.13 [resistant]
inactive: S. cerevisiae deletion strains, locus YKL068W, hits give low values 0.996 | S. cerevisiae deletion strains, locus YKL085W, strain MDH1 (second series), hits give low values 1.01 | S. cerevisiae deletion strains, locus YKL085W, strain MDH1, hits give low values 1.01 | S. cerevisiae deletion strains, locus YKL160W, strain elf1, hits give low values 1.01 | S. cerevisiae deletion strains, locus YKL190W, strain CNB1, hits give low values 0.996 | S. cerevisiae deletion strains, locus YKR001C, strain vps1, hits give low values 1.03 | S. cerevisiae deletion strains, locus YKR026C, strain gcn3, hits give low values 0.983 | S. cerevisiae deletion strains, locus YKR091W, strain srl3, hits give low values 0.989 | S. cerevisiae deletion strains, locus YLL001W, strain dnm1, hits give low values 0.987 | S. cerevisiae deletion strains, locus YLL026W, hits give low values 1 | S. cerevisiae deletion strains, locus YLL041C, strain sdh2, hits give low values 1 | S. cerevisiae deletion strains, locus YLR027C, strain aat2, hits give low values 0.986 | S. cerevisiae deletion strains, locus YLR039C, strain RIC1, hits give low values 1.32 | S. cerevisiae deletion strains, locus YLR058C, strain SHM2, hits give low values 0.979 | S. cerevisiae deletion strains, locus YLR102C, strain apc9, hits give low values 0.993 | S. cerevisiae deletion strains, locus YLR113W, strain HOG1, hits give low values 1.02 | S. cerevisiae deletion strains, locus YLR221C, strain rsa3, hits give low values 0.985 | S. cerevisiae deletion strains, locus YLR258W, strain gsy2, hits give low values 0.991 | S. cerevisiae deletion strains, locus YLR262C, strain YPT6 (second series), hits give low values 1.04 | S. cerevisiae deletion strains, locus YLR262C, strain YPT6, hits give low values 1.38 | S. cerevisiae deletion strains, locus YLR268W, strain sec22, hits give low values 1.08 | S. cerevisiae deletion strains, locus YLR320W, strain mms22, hits give low values 0.967 | S. cerevisiae deletion strains, locus YLR330W, strain CHS5, hits give low values 0.988 | S. cerevisiae deletion strains, locus YLR342W, strain FKS1 (second series), hits give low values 0.901 | S. cerevisiae deletion strains, locus YLR342W, strain FKS1, hits give low values 0.955 | S. cerevisiae deletion strains, locus YLR357W, strain rsc2, hits give low values 0.97 | S. cerevisiae deletion strains, locus YLR370C, strain arc18, hits give low values 0.993 | S. cerevisiae deletion strains, locus YLR371W, strain rom2, hits give low values 0.968 | S. cerevisiae deletion strains, locus YLR384C, strain iki3, hits give low values 0.977 | S. cerevisiae deletion strains, locus YLR418C, strain cdc73, hits give low values 0.981 | S. cerevisiae deletion strains, locus YML016C, strain PPZ1, hits give low values 0.981 | S. cerevisiae deletion strains, locus YML032C, strain rad52, hits give low values 1.01 | S. cerevisiae deletion strains, locus YML120C, strain ndi1, hits give low values 1.01 | S. cerevisiae deletion strains, locus YML124C, strain tub3, hits give low values 0.979 | S. cerevisiae deletion strains, locus YMR058W, strain fet3, hits give low values 0.981 | S. cerevisiae deletion strains, locus YMR078C, strain ctf18, hits give low values 0.983 | S. cerevisiae deletion strains, locus YMR125W, strain sto1, hits give low values 0.928 | S. cerevisiae deletion strains, locus YMR129W, hits give low values 1.01 | S. cerevisiae deletion strains, locus YMR205C, strain PFK2, hits give low values 0.998 | S. cerevisiae deletion strains, locus YMR223W, strain ubp8, hits give low values 0.962 | S. cerevisiae deletion strains, locus YMR263W, strain SAP30, hits give low values 0.979 | S. cerevisiae deletion strains, locus YMR307W, strain GAS1, hits give low values 1.15 | S. cerevisiae deletion strains, locus YNL067W, strain RPL9B, hits give low values 1.01 | S. cerevisiae deletion strains, locus YNL071W, strain lat1, hits give low values 0.972 | S. cerevisiae deletion strains, locus YNL128W, strain TEP1, hits give low values 0.975 | S. cerevisiae deletion strains, locus YNL153C, strain GIM3, hits give low values 1.01 | S. cerevisiae deletion strains, locus YNL175C, strain NOP13, hits give low values 1 | S. cerevisiae deletion strains, locus YNL183C, strain NPR1, hits give low values 0.966 | S. cerevisiae deletion strains, locus YNL197C, strain WHI3, hits give low values 1.01 | S. cerevisiae deletion strains, locus YNL209W, strain ssb2, hits give low values 0.991 | S. cerevisiae deletion strains, locus YNL224C, strain SQS1, hits give low values 1.02 | S. cerevisiae deletion strains, locus YNL233W, strain BNI4, hits give low values 1 | S. cerevisiae deletion strains, locus YNL248C, strain rpa49, hits give low values 0.998 | S. cerevisiae deletion strains, locus YNL250W, strain rad50, hits give low values 0.981 | S. cerevisiae deletion strains, locus YNL271C, strain bni1, hits give low values 0.994 | S. cerevisiae deletion strains, locus YNL298W, strain CLA4, hits give low values 0.97 | S. cerevisiae deletion strains, locus YNL307C, strain MCK1, hits give low values 0.983 | S. cerevisiae deletion strains, locus YNL322C, strain KRE1 (second series), hits give low values 0.986 | S. cerevisiae deletion strains, locus YNL322C, strain KRE1, hits give low values 0.99 and 0.992 | S. cerevisiae deletion strains, locus YNR049C, strain mso1, hits give low values 0.995 | S. cerevisiae deletion strains, locus YNR052C, strain pop2, hits give low values 0.97 | S. cerevisiae deletion strains, locus YOL006C, strain TOP1, hits give low values 1.06 | S. cerevisiae deletion strains, locus YOL012C, strain htz1 1.29 | S. cerevisiae deletion strains, locus YOL147C, strain pex11, hits give low values 1 | S. cerevisiae deletion strains, locus YOR001W, strain rrp6, hits give low values 0.937 | S. cerevisiae deletion strains, locus YOR061W, strain CKA2, hits give low values 0.969 | S. cerevisiae deletion strains, locus YOR069W, strain VPS5, hits give low values 0.991 | S. cerevisiae deletion strains, locus YOR070C, strain gyp1, hits give low values 1 | S. cerevisiae deletion strains, locus YOR080W, strain dia2, hits give low values 0.989 | S. cerevisiae deletion strains, locus YOR083W, strain WHI5, hits give low values 0.937 | S. cerevisiae deletion strains, locus YOR106W, strain vam3, hits give low values 0.953 | S. cerevisiae deletion strains, locus YOR136W, strain idh2, hits give low values 0.975 | S. cerevisiae deletion strains, locus YOR144C, strain elg1, hits give low values 0.99 | S. cerevisiae deletion strains, locus YOR184W, strain ser1, hits give low values 1.01 | S. cerevisiae deletion strains, locus YOR231W, strain MKK1, hits give low values 1.02 | S. cerevisiae deletion strains, locus YOR265W, strain rbl2, hits give low values 0.992 | S. cerevisiae deletion strains, locus YOR270C, strain vph1, hits give low values 0.818 | S. cerevisiae deletion strains, locus YOR290C, strain snf2, hits give low values 0.948 | S. cerevisiae deletion strains, locus YOR316C, strain cot1, hits give low values 0.987 | S. cerevisiae deletion strains, locus YPL051W, strain arl3, hits give low values 0.987 | S. cerevisiae deletion strains, locus YPL055C, strain LGE1, hits give low values 0.989 | S. cerevisiae deletion strains, locus YPL078C, strain atp4, hits give low values 0.991 | S. cerevisiae deletion strains, locus YPL106C, strain sse1, hits give low values 0.966 | S. cerevisiae deletion strains, locus YPL240C, strain hsp82, hits give low values 0.978 | S. cerevisiae deletion strains, locus YPL241C, strain CIN2, hits give low values 1 and 0.992 | S. cerevisiae deletion strains, locus YPL256C, strain CLN2, hits give low values 1.03 | S. cerevisiae deletion strains, locus YPR119W, strain clb2, hits give low values 0.994 | S. cerevisiae deletion strains, locus YPR141C, strain kar3, hits give low values 0.956 | S. cerevisiae deletion strains, locus YPR163C, strain tif3, hits give low values 0.986 | S. cerevisiae deletion strains, locus YPR167C, strain met16, hits give low values 0.988 | S. cerevisiae deletion strains, strain wtn01, hits give low values 0.991 | S. cerevisiae strains, strain wild type, hits give low values 0.977

Reference: PubChem BioAssay AID1159580 (chemical genetic matrix, 2015)
